Source: PubChem BioAssay AID1578 (Sanford-Burnham Center for Chemical Genomics, 2009)
The campaign covered roughly 290,000 compounds. About 3,000 (1%) were called active. Many of the other results were omitted from the sample, so actives are more common in it than they were. Values without a mark were called inactive. Rule as the data show it: active = inhibition mostly above about 36% (no sharp cut-off); inactive = mostly below about 34%.

Experiment: inhibition of NOD1-driven NF-kB reporter – cell-based, luminescence, uHTS, primary screen (AID 1578);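 also: HEK-293T reporter cells stimulated with the NOD1 agonist gamma-tri-DAP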
Details: NOD1-driven NF-kB luciferase reporter cells, at 4 µM, stronger effect = higher value

SMILES | inhibition
CC(Oc1ccccc1)c1ccnc2nc(/N=C/N(C)C)nn12 (stereo not given) | -24.9%
CC(C)(C)c1ccc(NC(=O)N2CCCN(c3ccc([N+](=O)[O-])cn3)CC2)cc1 | 0.9%
O=C(NCCc1ccccc1)C(=O)N/N=C/c1ccccc1C(F)(F)F | -5.8%
O=C(CCS(=O)(=O)c1ccccc1)Nc1nncs1 | 3.3%
OCCN(CC#CCC(O)(c1ccccc1)C1CCCC1)CCO (stereo not given) | -2%
O=C(/C=C/Nc1ccc(Br)cc1F)c1ccccc1 | 27.6%
CCCCOc1ccccc1C(=O)N(Cc1ccco1)C1CCS(=O)(=O)C1 (stereo not given) | 25.4%
O=C(NCc1ccccc1)c1cnsn1 | -16.6%
Cc1nc2ccc(F)cc2cc1C(=O)Nc1ccc(Cl)c(Cl)c1 | -34%
CN(c1ccc2nc3ccccc3c(=O)n2n1)C1CCCCC1 | 92.5% (active)
CC(C)(C(=O)N[C@H](CO)c1ccccc1)C(=O)N[C@H](CO)c1ccccc1 | 95% (active)
O=C(Cn1c(=O)c2cccn2c2ccccc21)Nc1ccc(F)cc1F | -12.1%
Fc1ccc(-c2ccnn2-c2ccccc2)cc1 | -18.4%
C=CCNc1nnnc2c1sc1nc(N3CCOCC3)c3c(c12)CCCC3 | -1.1%
O=C(Nc1ccc(OC(F)F)c(Cl)c1)Nc1ccc2c(c1)OCO2 | -34.5%
COc1cc(/C=N/O)cc(Br)c1OS(=O)(=O)c1ccc(C)cc1 | 78% (active)
O=C(Oc1ccc(Cl)c2cccnc12)c1cccc([N+](=O)[O-])c1 | -6.9%
Cc1cc(C)nc(NC(=O)c2ccc(C)o2)n1 | -48.4%
O=S(=O)(Nc1cc(Sc2cccc3cccnc23)c(O)c2ccccc12)c1ccc(F)cc1 | -23.7%
O=C(NNC(=O)C12CC3CC(CC(C3)C1)C2)c1cnccn1 | -14.6%
CCN(CC)CCNCC1C(=O)O[C@@H]2C[C@@]3(C)CCC[C@H](C)C3=C[C@H]12 (stereo not given in full) | -10.7%
CN(C)C1(CN=Cc2cc(Cl)cc([N+](=O)[O-])c2O)CCCCC1 | -19%
O=C(Nc1ccc(Br)cc1)c1cccc(S(=O)(=O)Nc2cnc3ccccc3c2)c1 | 48.2%
Cc1ccc(S(=O)(=O)N2CCOCC2)cc1C(=O)Nc1c(C)n(C)n(-c2ccccc2)c1=O | -23.2%
O=C(CSc1ncccc1C(=O)O)NC1CCCCC1 | -47.1%
